Results from PubChem BioAssay AID1159580 (chemical genetic matrix, 2015).
Where “and” joins values, the source holds several entries; their conditions need not be identical. Equal entries are not always repeated. Screen size: about 5,500 compounds; about 2,000 (36%) were called active. Not shown: some 18% with an inconclusive outcome. Rule as the data show it: active = normalized growth mostly below about 0.91 (no sharp cut-off); inconclusive = no clear call, values can overlap the other calls; inactive = mostly above about 0.92. The list shows a part of the results.

Test: chemical genetic growth profiling, strain panel (AID 1159580);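 also: tested at 20 µM; growth read once vehicle control cultures reached saturation at 30 °C; 1 = growth at the plate median or of vehicle wells; lower values mean less growth of the strain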
Details: S. cerevisiae deletion strains, growth OD

Measured: normalized growth

CN=C(NC#N)NCCSCc1nc[nH]c1C
inactive: locus YAL013W, strain DEP1, active compounds read low 0.997 | locus YAL021C, strain ccr4, active compounds read low 1 | locus YAL026C, strain drs2, active compounds read low 0.997 | locus YAL030W, strain snc1, active compounds read low 0.998 | locus YAL040C, strain CLN3, active compounds read low 1.01 | locus YBL061C, strain skt5, active compounds read low 0.991 | locus YBR009C, strain hhf1, active compounds read low 0.998 | locus YBR021W, strain FUR4, active compounds read low 0.993 | locus YBR023C, strain chs3, active compounds read low 0.996 | locus YBR171W, strain sec66, active compounds read low 0.996 | locus YBR229C, strain ROT2, active compounds read low 0.969 | locus YBR231C, strain swc5, active compounds read low 1 | locus YBR279W, strain paf1, active compounds read low 0.996 | locus YCL011C, strain gbp2, active compounds read low 0.993 | locus YCL016C, strain dcc1, active compounds read low 0.989 | locus YCL029C, strain bik1, active compounds read low 0.979 | locus YCL061C, strain MRC1, active compounds read low 1 | locus YCL069W, strain vba3, active compounds read low 1.01 | locus YCR088W, strain abp1, active compounds read low 0.998 | locus YDL005C, strain med2, active compounds read low 1.01 | locus YDL035C, strain GPR1, active compounds read low 1.01 | locus YDL040C, strain nat1, active compounds read low 1.01 | locus YDL074C, strain BRE1, active compounds read low 1.01 | locus YDL101C, strain DUN1, active compounds read low 0.984 | locus YDL134C, strain PPH21, active compounds read low 1 | locus YDL185W, strain tfp1, active compounds read low 0.977 | locus YDL192W, strain arf1, active compounds read low 0.995 | locus YDR001C, strain nth1, active compounds read low 1 | locus YDR069C, strain doa4, active compounds read low 0.997 | locus YDR101C, strain arx1, active compounds read low 0.992 | locus YDR137W, strain rgp1, active compounds read low 1.01 | locus YDR150W, strain NUM1, active compounds read low 1 | locus YDR159W, strain sac3, active compounds read low 0.997 | locus YDR162C, strain NBP2, active compounds read low 0.994 | locus YDR195W, strain ref2 0.976 | locus YDR297W, strain sur2, active compounds read low 0.997 | locus YDR318W, strain mcm21, active compounds read low 0.999 | locus YDR334W, strain swr1, active compounds read low 0.996 | locus YDR335W, strain msn5, active compounds read low 1.01 | locus YDR363W, strain ESC2, active compounds read low 0.998 | locus YDR388W, active compounds read low 0.991 | locus YDR392W, strain spt3, active compounds read low 0.905 | locus YDR502C, strain sam2, active compounds read low 1.02 | locus YEL003W, strain gim4, active compounds read low 1.01 | locus YEL037C, strain rad23, active compounds read low 0.998 | locus YEL061C, strain CIN8 (second series), active compounds read low 1 | locus YEL061C, strain CIN8, active compounds read low 0.998 | locus YER002W, strain NOP16, active compounds read low 1.02 | locus YER015W, strain faa2, active compounds read low 1.01 | locus YER016W, strain bim1, active compounds read low 1 | locus YER110C, active compounds read low 0.975 | locus YER111C, strain swi4, active compounds read low 0.993 | locus YER155C, strain BEM2 (second series), active compounds read low 0.97 | locus YER155C, strain BEM2, active compounds read low 0.99 | locus YER167W, strain BCK2, active compounds read low 0.997 | locus YFR010W, strain ubp6, active compounds read low 1 | locus YGL078C, strain dbp3, active compounds read low 0.989 | locus YGL086W, strain mad1, active compounds read low 1 | locus YGL167C, strain pmr1, active compounds read low 0.995 | locus YGL173C, strain kem1, active compounds read low 0.997 | locus YGL227W, strain vid30, active compounds read low 0.991 | locus YGL240W, strain doc1, active compounds read low 0.986 | locus YGL248W, strain PDE1, active compounds read low 0.993 | locus YGL253W, strain hxk2, active compounds read low 0.997 | locus YGR078C, strain PAC10, active compounds read low 0.996 and 1.01 | locus YGR135W, strain pre9, active compounds read low 0.992 | locus YGR229C, strain SMI1, active compounds read low 0.996 | locus YGR252W, strain gcn5, active compounds read low 1.1 | locus YHR013C, strain ard1, active compounds read low 0.972 | locus YHR027C, strain rpn1, active compounds read low 0.993 | locus YHR030C, strain SLT2, active compounds read low 0.977 and 1.03 | locus YHR079C, strain IRE1 (second series), active compounds read low 0.986 | locus YHR079C, strain IRE1, active compounds read low 1.07 | locus YHR094C, strain hxt1, active compounds read low 0.99 | locus YHR129C, strain ARP1, active compounds read low 0.985 | locus YHR142W, strain chs7, active compounds read low 0.998 | locus YHR200W, strain rpn10, active compounds read low 0.99 | locus YIL066C, strain RNR3, active compounds read low 0.998 | locus YIL073C, strain SPO22, active compounds read low 1.01 | locus YIL125W, strain kgd1, active compounds read low 0.992 | locus YIR030C, strain dcg1, active compounds read low 0.991 | locus YJL092W, strain hpr5, active compounds read low 0.994 | locus YJL095W, strain BCK1 (second series), active compounds read low 0.996 | locus YJL095W, strain BCK1, active compounds read low 0.952 and 1.02 | locus YJL115W, strain asf1, active compounds read low 1 | locus YJL129C, strain trk1, active compounds read low 1.01 | locus YJL134W, strain LCB3, active compounds read low 0.996 | locus YJL154C, strain vps35, active compounds read low 1.01 | locus YJL164C, strain tpk1, active compounds read low 0.992 | locus YJL166W, strain qcr8, active compounds read low 1 | locus YJL168C, strain set2, active compounds read low 0.983 | locus YJL187C, strain SWE1 (second series), active compounds read low 0.988 | locus YJL187C, strain SWE1, active compounds read low 1 | locus YJR043C, strain POL32, active compounds read low 0.98 | locus YJR066W, strain TOR1, active compounds read low 0.997
